# Data published in PMC7862700, “An all-to-all approach to the identification of sequence-specific readers for epigenetic DNA modifications on cytosine”.
# Columns and labels:
# Experiment in all cases: DAPPL (digital affinity profiling via proximity ligation, sequencing); 10 mM Tris-HCl pH 7.5, 50 mM NaCl, 1 mM DTT, 4% glycerol, room temperature, 30 min; GST-TFs on glutathione beads, 16-mer random dsDNA library, 0.1% formaldehyde crosslink after washing; high values mean tight binding
# Conditions in all cases: protein: recombinant; tags: N-terminal GST; dsDNA, one strand shown
# FLI1 = target: T1, FLI1 (Homo sapiens, UniProt Q01543 1-452)
# T1 sequence: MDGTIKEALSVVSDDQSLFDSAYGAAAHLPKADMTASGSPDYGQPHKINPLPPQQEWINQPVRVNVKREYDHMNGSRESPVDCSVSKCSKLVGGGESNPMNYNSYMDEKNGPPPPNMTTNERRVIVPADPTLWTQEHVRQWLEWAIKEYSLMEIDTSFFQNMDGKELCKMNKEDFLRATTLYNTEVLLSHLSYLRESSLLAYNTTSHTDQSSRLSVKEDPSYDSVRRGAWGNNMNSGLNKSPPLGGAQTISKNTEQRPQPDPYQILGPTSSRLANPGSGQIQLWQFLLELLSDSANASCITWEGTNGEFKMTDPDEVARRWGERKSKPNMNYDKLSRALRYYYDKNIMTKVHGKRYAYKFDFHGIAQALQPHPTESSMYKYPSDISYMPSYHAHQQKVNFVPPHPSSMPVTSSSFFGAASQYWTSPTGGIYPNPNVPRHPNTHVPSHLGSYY
# How it was run: (§1)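 After expression in yeast as GST fusions, human transcription factors were bound to glutathione beads, DNA-barcoded and mixed with a tag-only sample. The pools were incubated with 200 nmole of a 16-mer random double-stranded DNA library in Tris/NaCl/DTT/glycerol buffer (30 min, room temperature), washed and crosslinked with 0.1% formaldehyde. Proximity ligation with BsaI/T4 ligase ran for 1 h at 37 °C, before PCR amplification and sequencing on an Illumina NextSeq500. Binding signal is a hexamer's read frequency for a factor divided by its frequency for the tag-only sample.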
# ELK1 = target: T2, ELK1 (Homo sapiens, UniProt P19419 1-428)
# T2 sequence: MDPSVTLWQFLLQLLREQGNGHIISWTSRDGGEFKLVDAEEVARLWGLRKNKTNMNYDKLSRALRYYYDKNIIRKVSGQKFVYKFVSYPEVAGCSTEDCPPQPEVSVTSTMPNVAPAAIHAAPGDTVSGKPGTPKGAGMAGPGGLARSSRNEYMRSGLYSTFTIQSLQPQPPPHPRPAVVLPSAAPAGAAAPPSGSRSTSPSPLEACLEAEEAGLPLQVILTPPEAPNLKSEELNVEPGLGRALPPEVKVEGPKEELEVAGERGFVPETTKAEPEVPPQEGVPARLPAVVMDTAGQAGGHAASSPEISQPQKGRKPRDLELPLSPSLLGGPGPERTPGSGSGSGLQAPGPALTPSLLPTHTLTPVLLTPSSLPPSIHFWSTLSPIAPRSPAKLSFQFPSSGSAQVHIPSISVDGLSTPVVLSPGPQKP
# How it was run: as §1
# ERG = target: T3, ERG (Homo sapiens, UniProt P11308 1-479)
# T3 sequence: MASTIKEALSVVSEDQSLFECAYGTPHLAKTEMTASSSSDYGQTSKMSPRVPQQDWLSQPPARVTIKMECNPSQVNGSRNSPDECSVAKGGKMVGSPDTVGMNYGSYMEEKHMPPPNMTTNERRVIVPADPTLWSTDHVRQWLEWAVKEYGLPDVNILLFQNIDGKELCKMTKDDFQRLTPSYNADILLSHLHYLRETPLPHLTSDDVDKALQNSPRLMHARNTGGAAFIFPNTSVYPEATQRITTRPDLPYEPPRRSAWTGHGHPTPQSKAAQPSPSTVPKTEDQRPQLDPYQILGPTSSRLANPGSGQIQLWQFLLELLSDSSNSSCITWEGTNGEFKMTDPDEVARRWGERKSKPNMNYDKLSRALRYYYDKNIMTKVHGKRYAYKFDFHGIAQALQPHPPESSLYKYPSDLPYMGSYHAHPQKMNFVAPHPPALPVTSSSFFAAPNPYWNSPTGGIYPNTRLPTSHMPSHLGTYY
# How it was run: as §1
# ELF1 = ELF1 (Homo sapiens, UniProt P32519 1-619)
# How it was run: as §1
# EHF = target: T4, EHF (Homo sapiens, UniProt Q9NZC4 1-300)
# T4 sequence: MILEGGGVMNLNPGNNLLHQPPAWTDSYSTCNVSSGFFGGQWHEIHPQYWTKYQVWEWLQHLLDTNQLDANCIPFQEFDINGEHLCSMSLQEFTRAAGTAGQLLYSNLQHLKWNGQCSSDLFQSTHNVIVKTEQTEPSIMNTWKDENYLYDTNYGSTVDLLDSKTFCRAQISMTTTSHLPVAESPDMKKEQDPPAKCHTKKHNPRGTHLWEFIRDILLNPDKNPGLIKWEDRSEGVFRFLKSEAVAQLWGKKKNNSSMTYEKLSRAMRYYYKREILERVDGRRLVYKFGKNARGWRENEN
# How it was run: as §1
# SPIB = SPIB (Homo sapiens, UniProt Q01892 1-262)
# How it was run: as §1
# ELK3 = target: T5, ELK3 (Homo sapiens, UniProt P41970 1-407)
# T5 sequence: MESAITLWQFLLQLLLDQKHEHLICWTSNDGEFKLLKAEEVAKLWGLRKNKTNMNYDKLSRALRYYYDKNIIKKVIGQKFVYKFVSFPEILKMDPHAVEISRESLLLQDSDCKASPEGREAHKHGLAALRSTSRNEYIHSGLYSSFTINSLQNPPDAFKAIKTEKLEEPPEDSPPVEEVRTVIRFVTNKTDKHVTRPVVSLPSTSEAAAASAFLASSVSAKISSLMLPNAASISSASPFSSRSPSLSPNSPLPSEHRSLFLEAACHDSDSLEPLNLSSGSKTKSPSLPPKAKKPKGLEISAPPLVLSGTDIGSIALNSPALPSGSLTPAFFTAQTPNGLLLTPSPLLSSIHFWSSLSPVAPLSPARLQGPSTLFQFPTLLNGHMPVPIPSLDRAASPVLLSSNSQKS
# How it was run: as §1
# FEV = target: T6, FEV (Homo sapiens, UniProt Q99581 1-238)
# T6 sequence: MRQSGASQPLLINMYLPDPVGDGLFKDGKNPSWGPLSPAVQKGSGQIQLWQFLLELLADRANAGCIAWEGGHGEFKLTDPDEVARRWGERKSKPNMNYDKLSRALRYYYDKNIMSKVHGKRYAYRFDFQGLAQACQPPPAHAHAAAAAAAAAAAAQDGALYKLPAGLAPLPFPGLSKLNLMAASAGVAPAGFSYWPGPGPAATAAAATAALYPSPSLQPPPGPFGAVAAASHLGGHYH
# How it was run: as §1
# ETV5 = ETV5 (Homo sapiens, UniProt P41161 1-510)
# How it was run: as §1
# SPIC = target: T7, SPIC (Homo sapiens, UniProt Q8N5J4 1-248)
# T7 sequence: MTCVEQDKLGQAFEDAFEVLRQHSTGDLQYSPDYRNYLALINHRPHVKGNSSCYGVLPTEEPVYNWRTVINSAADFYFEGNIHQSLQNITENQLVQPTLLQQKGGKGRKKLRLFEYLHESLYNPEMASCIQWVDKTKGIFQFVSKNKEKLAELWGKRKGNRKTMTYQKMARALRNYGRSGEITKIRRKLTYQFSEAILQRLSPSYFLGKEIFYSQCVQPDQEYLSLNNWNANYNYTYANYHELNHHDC
# How it was run: as §1
# ELF4 = ELF4 (Homo sapiens, UniProt Q99607 1-663)
# How it was run: as §1
# ETV1 = ETV1 (Homo sapiens, UniProt P50549 1-477)
# How it was run: as §1
# ERF = target: T8, ERF (Homo sapiens, UniProt P50548 1-548)
# T8 sequence: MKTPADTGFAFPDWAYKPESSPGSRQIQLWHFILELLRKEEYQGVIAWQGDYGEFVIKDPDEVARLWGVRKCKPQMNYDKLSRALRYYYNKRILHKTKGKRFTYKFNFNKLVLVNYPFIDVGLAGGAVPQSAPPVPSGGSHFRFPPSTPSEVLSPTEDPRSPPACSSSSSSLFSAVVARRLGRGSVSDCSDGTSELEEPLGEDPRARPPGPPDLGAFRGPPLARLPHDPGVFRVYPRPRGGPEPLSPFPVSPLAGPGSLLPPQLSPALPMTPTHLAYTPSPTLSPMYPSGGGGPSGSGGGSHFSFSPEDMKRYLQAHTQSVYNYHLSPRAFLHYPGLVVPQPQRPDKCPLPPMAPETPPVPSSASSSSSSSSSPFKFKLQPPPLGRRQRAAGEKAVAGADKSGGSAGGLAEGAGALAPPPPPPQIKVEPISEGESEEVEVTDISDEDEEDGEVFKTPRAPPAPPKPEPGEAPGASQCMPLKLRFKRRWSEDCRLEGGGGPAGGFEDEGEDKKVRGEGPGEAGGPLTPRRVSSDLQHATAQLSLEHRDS
# How it was run: as §1
# ETV3L = target: T9, ETV3L (Homo sapiens, UniProt Q6ZN32 1-361)
# T9 sequence: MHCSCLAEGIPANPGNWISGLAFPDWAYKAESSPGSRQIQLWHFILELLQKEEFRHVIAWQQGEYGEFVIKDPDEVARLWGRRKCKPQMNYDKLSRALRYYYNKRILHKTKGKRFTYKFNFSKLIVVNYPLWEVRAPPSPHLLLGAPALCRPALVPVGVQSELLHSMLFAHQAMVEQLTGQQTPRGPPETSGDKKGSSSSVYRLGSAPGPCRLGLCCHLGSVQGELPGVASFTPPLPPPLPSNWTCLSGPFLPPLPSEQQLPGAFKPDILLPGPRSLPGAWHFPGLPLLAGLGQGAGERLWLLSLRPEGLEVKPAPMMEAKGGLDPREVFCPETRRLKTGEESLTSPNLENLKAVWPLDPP
# How it was run: as §1
# ETS2 = target: T10, ETS2 (Homo sapiens, UniProt P15036 1-469)
# T10 sequence: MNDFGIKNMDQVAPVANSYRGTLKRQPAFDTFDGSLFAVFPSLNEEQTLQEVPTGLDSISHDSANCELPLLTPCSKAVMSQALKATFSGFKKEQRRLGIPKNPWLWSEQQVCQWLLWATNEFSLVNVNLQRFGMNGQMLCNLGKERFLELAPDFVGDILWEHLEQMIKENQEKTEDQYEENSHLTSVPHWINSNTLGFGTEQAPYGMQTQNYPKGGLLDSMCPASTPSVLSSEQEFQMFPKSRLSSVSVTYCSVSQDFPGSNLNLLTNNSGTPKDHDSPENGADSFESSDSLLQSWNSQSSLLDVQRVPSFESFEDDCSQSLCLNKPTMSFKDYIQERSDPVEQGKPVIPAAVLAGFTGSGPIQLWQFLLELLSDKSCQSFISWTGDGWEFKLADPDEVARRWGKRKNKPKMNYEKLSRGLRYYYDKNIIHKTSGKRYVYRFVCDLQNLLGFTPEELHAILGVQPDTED
# How it was run: as §1
# SPDEF = target: T11, SPDEF (Homo sapiens, UniProt O95238 1-335)
# T11 sequence: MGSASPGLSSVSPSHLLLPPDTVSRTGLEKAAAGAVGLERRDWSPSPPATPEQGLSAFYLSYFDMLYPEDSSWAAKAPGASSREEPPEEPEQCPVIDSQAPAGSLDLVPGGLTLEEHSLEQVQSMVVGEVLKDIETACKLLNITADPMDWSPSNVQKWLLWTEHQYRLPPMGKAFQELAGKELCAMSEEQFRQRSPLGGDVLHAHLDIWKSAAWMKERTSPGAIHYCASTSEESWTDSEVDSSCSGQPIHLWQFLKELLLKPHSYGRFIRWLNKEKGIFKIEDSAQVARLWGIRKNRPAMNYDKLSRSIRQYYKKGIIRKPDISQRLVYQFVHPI
# How it was run: as §1
# ETV3 = target: T12, ETV3 (Homo sapiens, UniProt P41162-2 1-143)
# T12 sequence: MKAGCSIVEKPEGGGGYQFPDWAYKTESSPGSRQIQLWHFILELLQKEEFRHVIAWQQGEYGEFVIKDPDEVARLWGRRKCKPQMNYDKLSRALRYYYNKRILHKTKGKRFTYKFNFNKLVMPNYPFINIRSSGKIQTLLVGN
# How it was run: as §1
# ETV6 = ETV6 (Homo sapiens, UniProt P41212 1-452)
# How it was run: as §1
# Sequence of ELF1 (P32519 whole entry): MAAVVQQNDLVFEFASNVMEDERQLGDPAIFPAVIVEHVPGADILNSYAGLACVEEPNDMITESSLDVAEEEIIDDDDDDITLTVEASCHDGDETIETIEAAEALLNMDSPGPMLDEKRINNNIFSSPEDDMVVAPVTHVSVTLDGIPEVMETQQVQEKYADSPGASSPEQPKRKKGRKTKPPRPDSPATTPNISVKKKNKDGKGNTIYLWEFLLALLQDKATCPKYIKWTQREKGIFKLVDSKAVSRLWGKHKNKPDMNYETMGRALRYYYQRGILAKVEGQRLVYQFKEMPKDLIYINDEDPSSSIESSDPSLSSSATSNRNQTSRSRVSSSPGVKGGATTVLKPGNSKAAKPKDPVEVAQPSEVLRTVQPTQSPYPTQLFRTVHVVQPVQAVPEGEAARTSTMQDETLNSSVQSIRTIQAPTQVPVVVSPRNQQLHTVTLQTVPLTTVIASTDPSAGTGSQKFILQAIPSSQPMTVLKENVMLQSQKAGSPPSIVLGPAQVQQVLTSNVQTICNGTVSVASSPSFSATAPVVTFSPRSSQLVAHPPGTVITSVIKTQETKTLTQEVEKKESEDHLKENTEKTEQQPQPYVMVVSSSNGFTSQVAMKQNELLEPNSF
# Sequence of ETV5 (P41161 whole entry): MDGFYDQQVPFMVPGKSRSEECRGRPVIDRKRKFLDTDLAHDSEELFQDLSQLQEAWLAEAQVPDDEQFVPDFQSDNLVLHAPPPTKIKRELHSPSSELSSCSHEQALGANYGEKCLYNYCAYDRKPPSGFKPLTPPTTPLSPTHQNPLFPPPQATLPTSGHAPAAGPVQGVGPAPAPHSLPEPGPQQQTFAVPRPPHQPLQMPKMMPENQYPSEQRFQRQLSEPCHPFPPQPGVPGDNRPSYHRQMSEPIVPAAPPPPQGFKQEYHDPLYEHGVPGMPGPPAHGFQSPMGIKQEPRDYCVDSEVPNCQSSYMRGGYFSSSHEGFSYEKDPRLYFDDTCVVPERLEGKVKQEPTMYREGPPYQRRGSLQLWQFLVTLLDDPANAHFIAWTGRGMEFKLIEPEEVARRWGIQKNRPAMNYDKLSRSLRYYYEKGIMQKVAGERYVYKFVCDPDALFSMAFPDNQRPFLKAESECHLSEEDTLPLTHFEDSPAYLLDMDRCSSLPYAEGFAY
# Sequence of ETV1 (P50549 whole entry): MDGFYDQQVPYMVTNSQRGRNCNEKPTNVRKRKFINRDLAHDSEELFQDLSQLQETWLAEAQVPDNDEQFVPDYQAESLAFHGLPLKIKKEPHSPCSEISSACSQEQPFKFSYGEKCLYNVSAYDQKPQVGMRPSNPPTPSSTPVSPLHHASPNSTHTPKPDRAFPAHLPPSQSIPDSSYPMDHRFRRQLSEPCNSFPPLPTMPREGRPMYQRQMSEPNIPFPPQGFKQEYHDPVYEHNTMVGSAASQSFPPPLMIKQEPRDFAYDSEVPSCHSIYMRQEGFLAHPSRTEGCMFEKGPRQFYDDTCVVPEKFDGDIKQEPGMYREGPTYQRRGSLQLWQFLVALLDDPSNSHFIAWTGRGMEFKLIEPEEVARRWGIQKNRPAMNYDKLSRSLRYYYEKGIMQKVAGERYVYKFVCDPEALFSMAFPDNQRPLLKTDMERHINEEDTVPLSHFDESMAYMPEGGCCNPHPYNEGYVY
# Sequence of ETV6 (P41212 whole entry): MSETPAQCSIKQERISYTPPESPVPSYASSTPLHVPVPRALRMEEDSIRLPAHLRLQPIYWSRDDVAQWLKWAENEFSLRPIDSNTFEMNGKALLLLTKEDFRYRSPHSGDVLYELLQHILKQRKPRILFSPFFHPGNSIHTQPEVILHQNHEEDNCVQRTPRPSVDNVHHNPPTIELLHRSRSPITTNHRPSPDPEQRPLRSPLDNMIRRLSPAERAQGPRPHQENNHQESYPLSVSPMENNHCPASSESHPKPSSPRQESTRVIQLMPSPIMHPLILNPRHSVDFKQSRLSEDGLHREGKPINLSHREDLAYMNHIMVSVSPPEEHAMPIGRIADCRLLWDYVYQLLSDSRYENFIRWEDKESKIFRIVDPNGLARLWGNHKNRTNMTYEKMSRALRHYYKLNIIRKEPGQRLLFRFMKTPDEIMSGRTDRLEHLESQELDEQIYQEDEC
# Sequence of ELF4 (Q99607 whole entry): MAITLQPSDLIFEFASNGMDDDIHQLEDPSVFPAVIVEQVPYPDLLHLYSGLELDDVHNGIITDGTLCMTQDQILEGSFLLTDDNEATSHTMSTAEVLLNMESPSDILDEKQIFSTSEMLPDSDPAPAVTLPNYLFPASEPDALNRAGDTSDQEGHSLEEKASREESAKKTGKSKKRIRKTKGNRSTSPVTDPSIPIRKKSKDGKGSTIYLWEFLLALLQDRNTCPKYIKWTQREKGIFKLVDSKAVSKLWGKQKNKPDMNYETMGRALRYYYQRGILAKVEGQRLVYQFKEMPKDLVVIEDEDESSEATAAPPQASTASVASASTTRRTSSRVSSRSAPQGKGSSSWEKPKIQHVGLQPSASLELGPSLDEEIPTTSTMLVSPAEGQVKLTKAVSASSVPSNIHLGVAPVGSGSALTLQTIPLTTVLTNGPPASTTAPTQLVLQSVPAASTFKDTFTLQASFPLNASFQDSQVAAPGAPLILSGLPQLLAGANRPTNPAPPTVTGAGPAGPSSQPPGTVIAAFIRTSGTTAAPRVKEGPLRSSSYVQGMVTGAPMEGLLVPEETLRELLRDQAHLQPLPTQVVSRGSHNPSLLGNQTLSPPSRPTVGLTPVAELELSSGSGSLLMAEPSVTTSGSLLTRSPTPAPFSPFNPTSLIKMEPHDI
# Sequence of SPIB (Q01892 whole entry): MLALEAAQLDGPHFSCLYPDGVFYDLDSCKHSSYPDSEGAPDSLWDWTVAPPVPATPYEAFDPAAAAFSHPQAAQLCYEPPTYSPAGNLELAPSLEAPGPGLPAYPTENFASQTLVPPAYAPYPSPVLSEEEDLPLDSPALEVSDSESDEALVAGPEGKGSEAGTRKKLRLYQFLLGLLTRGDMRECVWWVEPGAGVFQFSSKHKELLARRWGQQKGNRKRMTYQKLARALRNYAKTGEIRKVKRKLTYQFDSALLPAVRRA
sequence,measurement,setting,value
TAACCG,binding signal,FLI1,"1.06 fold enrichment (6-mer frequency, TF over GST control)"
same,binding signal,ELK1,"1.05 fold enrichment (6-mer frequency, TF over GST control)"
same,binding signal,ERG,"1.06 fold enrichment (6-mer frequency, TF over GST control)"
same,binding signal,ELF1,"1.1 fold enrichment (6-mer frequency, TF over GST control)"
same,binding signal,EHF,"1.06 fold enrichment (6-mer frequency, TF over GST control)"
same,binding signal,SPIB,"1.18 fold enrichment (6-mer frequency, TF over GST control)"
same,binding signal,ELK3,"1.13 fold enrichment (6-mer frequency, TF over GST control)"
same,binding signal,FEV,"1.25 fold enrichment (6-mer frequency, TF over GST control)"
same,binding signal,ETV5,"1.07 fold enrichment (6-mer frequency, TF over GST control)"
same,binding signal,SPIC,"1.08 fold enrichment (6-mer frequency, TF over GST control)"
same,binding signal,ELF4,"1.06 fold enrichment (6-mer frequency, TF over GST control)"
same,binding signal,ETV1,"1.09 fold enrichment (6-mer frequency, TF over GST control)"
same,binding signal,ERF,"1.12 fold enrichment (6-mer frequency, TF over GST control)"
same,binding signal,ETV3L,"1.08 fold enrichment (6-mer frequency, TF over GST control)"
same,binding signal,ETS2,"1.07 fold enrichment (6-mer frequency, TF over GST control)"
same,binding signal,SPDEF,"1.1 fold enrichment (6-mer frequency, TF over GST control)"
same,binding signal,ETV3,"1.09 fold enrichment (6-mer frequency, TF over GST control)"
same,binding signal,ETV6,"1.08 fold enrichment (6-mer frequency, TF over GST control)"
